NS1 inh: blocks influenza NS1 protein function; 0.4% of 270,000 active; Potency, µM (doses to about 46.1 µM), for inactives: at the top dose activity, positive = more growth; calls by dose curve; also: potency is read from the fitted curve at half-maximal effect; actives are rising curves; nearly all actives have a fitted effect of over 50% in size
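Compounds were scored for reversing the slow growth caused by influenza A NS1 in S. cerevisiae, measured by optical density at 600 nm. Assay medium contained 2% galactose at pH 6.0; NS1-free yeast of the same strain were the positive control.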
AmpC inh detg: blocks E. coli AmpC beta-lactamase in detergent assay; AmpC hydrolysis of nitrocefin, absorbance 480 nm, 0.01% Triton; P00811; 0.041% of 370,000 active; Potency, µM (top dose mostly 114 µM), for inactives: at the highest dose activity change, negative = inhibition, hits mostly inhibitors;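 also: potency is read from the fitted curve at half-maximal effect; 0% = no-compound wells and -100% = no-enzyme wells; nearly all actives have a fitted effect of over 25% in size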
Target sequence (P00811 whole entry, looked up): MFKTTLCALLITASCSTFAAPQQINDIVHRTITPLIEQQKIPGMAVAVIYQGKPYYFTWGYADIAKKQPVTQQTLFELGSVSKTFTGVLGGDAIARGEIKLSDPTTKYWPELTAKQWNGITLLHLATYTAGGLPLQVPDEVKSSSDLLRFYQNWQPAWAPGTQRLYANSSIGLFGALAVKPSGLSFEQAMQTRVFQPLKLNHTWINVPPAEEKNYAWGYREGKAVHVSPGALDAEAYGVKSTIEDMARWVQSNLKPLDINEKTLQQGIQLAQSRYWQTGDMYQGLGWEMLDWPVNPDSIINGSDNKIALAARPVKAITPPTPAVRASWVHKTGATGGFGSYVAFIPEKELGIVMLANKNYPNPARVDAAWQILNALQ
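20 mM phosphate pH 7.0 + 0.01% (detergent screen) or 0.0001% Triton X-100; 5.3 nM AmpC reagent; cpd preinc 15 min RT; nitrocefin (800 uM stock) to start; A480 q20 s × 4 min; Activity was normalised to no-enzyme and no-compound control wells.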
AMA1 RON2 block: AMA1-RON2 (P. falciparum) interaction inhibition | AlphaScreen AMA1-biotinylated RON2 peptide binding | Potency, µM (doses to about 58.2 µM), inactives show at the top dose activity change, negative = inhibition, hits mostly inhibitors | 0.2% of 360,000 active | AID 720542;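 also: potency is read from the fitted curve at half-maximal effect; 0% = vehicle wells and -100% = peptide control; nearly all actives have a fitted effect of over 45% in size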
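AMA1 (3D7) with his tag at 25 nM final met compounds first, then biotinylated RON2 peptide at 25 nM; detection used donor plus acceptor beads, 10 µg/mL apiece, read by AlphaScreen after 30 min at room temperature.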
AmpC inh no detg: blocks E. coli AmpC beta-lactamase in detergent-free assay; AID 485341; AmpC nitrocefin hydrolysis, absorbance 480 nm, 0.0001% Triton; Potency, µM (top dose mostly 57.1 µM), inactives show at the highest dose activity change, negative = inhibition, hits mostly inhibitors; 0.52% of 330,000 active;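 also: potency is read from the fitted curve at half-maximal effect; plate controls were no compound for no effect and no enzyme for full effect; nearly all actives have a fitted effect of over 20% in size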
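AmpC (5.3 nM in the dispensed reagent) in 20 mM phosphate pH 7.0 with 0.01% (detergent screen) or 0.0001% Triton X-100 was preincubated with compounds for 15 min at room temperature. Nitrocefin was then added from an 800 uM solution, and hydrolysis was followed at 480 nm.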
Flu NS1 inh: influenza NS1 function inhibition validation | shares compounds with NS1 inh | influenza NS1 function cell assay, 15-point titration | 1,400 tested, under 10 active | activity change, negative = inhibition, % at 32.9 µM | AID 492980; calls by dose curve; also: 0% is about no effect
Flu PR8 replic: influenza virus titer reduction, NS1 project; shares compounds with NS1 inh; MDCK infected influenza A/PR/8/34, virus titer TCID50; hits give low values; virus titer (log TCID50), log10 TCID50 at 5 µM; 30% of 95 active; call rule not given here
* = called active by the depositor; ? = inconclusive; · = no result given; ! = not confirmed by another sample; [ ] = remark or other dose. In the library only some 0.86% were active in any assay of this set; here they are far more common. Unless noted, calls follow the shape of the dose curve; as a rule, active = well fitted curve in the direction sought with a large enough effect; inconclusive = small, poorly fitted or top-dose-only effect, or another doubt; inactive = no such curve, though single readings can be large; an effect the other way counts as inactive or inconclusive.

SMILES | NS1 inh | AmpC inh detg | AMA1 RON2 block | AmpC inh no detg | Flu NS1 inh | others
C=CCNC(=O)/C(=C\C=C\c1ccccc1)NC(=O)c1ccc(OCCCC)cc1 | 11µM* | 0% | -8% | 35% | ?
Cc1cc(C)cc(NC(=O)CSc2nnc(-c3ccccc3C)o2)c1 | ? | -11% | -6% | -31% | -14
CNS(=O)(=O)c1ccc(C)cc1 | ? | -10% | -10% | -32% | 13
CC(/C=C/c1ccc(N(C)C)cc1)=N\N=C1\NC(=O)CC(C(=O)Nc2ccccc2)S1 (stereo not given) | 7.9µM* | 1% | 5% | -8% | -13
COc1ccc(CN2CCN(C(=O)CCC(=O)Nc3nnc(CC(C)C)s3)CC2)cc1F | 2.2µM* | -8% | 2% | 165% | ?
CCOc1ccc(C2=Nc3ccc(Br)cc3C(c3ccc(N4CCOCC4)cc3)=NN2)cc1 | ? | ? | 8% | 27% | -7
CCOC(=O)C1=C(C)N=C2SC(C)C(=O)N2C1c1ccc(C(=O)OC)cc1 (stereo not given) | 7.9µM* | -2% | -30% | 5% | -1
CCOc1ccc(NC(=S)NC(=O)/C=C/c2ccc(OC)c(OC)c2)c([N+](=O)[O-])c1 | 4µM* | 11% | -5% | -37% | -23
CC(=O)Nc1ccc(/C(C)=N/Nc2nc(Nc3cccc4ccccc34)nc(N3CCOCC3)n2)cc1 | 4.5µM* | 3% | 10% | 96% | ?
Cn1nc(-c2ccccc2)c(C#N)c1Sc1cccc(Cl)c1 | ? | -3% | 29% | -8% | -14
CCOc1ccc(C2=Nc3ccccc3C(c3ccc(N4CCOCC4)cc3)=NN2)cc1 | ? | -14% | -1% | 39% | 19 | Flu PR8 replic=7.5*
CCOc1cc(/C=N/NC(=O)COc2ccc(Cl)cc2)ccc1OS(=O)(=O)c1ccccc1 | 2µM* | -1% | 6% | -28% | ? | Flu PR8 replic=7.7
CC(=O)Nc1ccc(C(=O)NC2CCSc3ccccc32)cc1 (stereo not given) | -5% | -1% | -6% | -2% | ·
CC1(OC(=O)c2cccs2)C(=O)C=C2C=C3CCCN3C=C2C1=O (stereo not given) | ? | 2% | ? | 33% | 34
O=C(NCc1ccco1)/C(=C/c1cccc(C(F)(F)F)c1)c1nc2ccccc2[nH]1 | 2% | ? | 34% | -44% | ·
COc1ccc(C2/C=C\CN(S(=O)(=O)c3ccc4ccccc4c3)CC(=O)N2Cc2ccc(F)cc2)cc1 (stereo not given) | 2.8µM* | -2% | 5% | 0% | -31 | Flu PR8 replic=8
Cc1cc(NC(=O)Cn2nc(C)c([N+](=O)[O-])c2C)no1 | -1% | 1% | 5% | 25% | ·
CC(C)=CCc1c(O)cc2oc3c(CC=C(C)C)c(O)c(O)c(CC=C(C)C)c3c(=O)c2c1O | -41% | 6% | 61% | 14µM* | ·
CCCn1c(C)nc2c(c1=O)c1nc3ccccc3nc1n2CCC1=CCCCC1 | 2µM* | -7% | 1% | -6% | ?
Cc1ccc(-n2nc(C)c3c2OC(N)=C(C#N)C3c2ccoc2)cc1 (stereo not given) | 2.5µM* | -15% | -6% | -33% | 7
O=C(N/N=C/c1cccc2ccccc12)c1cc2ccccc2o1 | 3% | 0% | 12% | -54% | ·
Cc1cc(C(=O)N2CCOCC2)n(-c2ccccc2)n1 | 2% | 10% | 12% | -3% | ·
COc1cc(/C=N/NC(=O)c2ccc(CSc3nc4ccccc4[nH]3)cc2)cc(OC)c1OC | 13µM* | -3% | -4% | 48% | ? | Flu PR8 replic=8
O=C(NCc1cc(C(F)(F)F)cc(C(F)(F)F)c1)C12CN(Cc3ccccc3)CC1C(c1cccc([N+](=O)[O-])c1)=NO2 (stereo not given) | 22µM* | -1% | -3% | -9% | -18 | Flu PR8 replic=7.3*
COc1ccc2cc(-c3nc(Cl)c4c5c(sc4n3)CCCC5)c(=O)oc2c1 | · | 2% | · | · | ·
SMILES | NS1 inh | AmpC inh detg | AMA1 RON2 block | AmpC inh no detg | Flu NS1 inh | others
CC1NC(=O)NC1CCCCCC(=O)Nc1ccc(F)c(Cl)c1 (stereo not given) | · | 2% | ? | -5% | ·
CCOC(=O)C1CCCN(C(=O)c2cc(C)oc2C)CC1 (stereo not given) | · | · | 8% | · | ·
COC(=O)c1cc(NC(=O)c2cc(C(C)(C)C)nn2Cc2ccc(F)cc2)ccc1N1CCOCC1 | ? | 19% | 0% | 177% | -5
CCn1c(N2CCN(CC(=O)c3c(C)n(C)c4ccc(OC)cc34)CC2)nc2c1c(=O)[nH]c(=O)n2C | 11µM* | -10% | -12% | 173% | -37
CCOC(=O)c1ccc(NC(=O)CSc2nc(C)cc(=O)[nH]2)cc1 | ? | 0% | -28% | -29% | -10 | Flu PR8 replic=8
C#CCOc1ccc(/C=C2/C(=O)NN(c3ccc(F)cc3)C2=O)cc1OC | 3.5µM* | -19% | -6% | -18% | 37
Cn1c(=O)oc2cc(S(=O)(=O)NCc3ccc(F)cc3)ccc21 | 12% | ? | 7% | -18% | ·
Nc1nc2ccc(Cl)cc2cc1C(=O)NCc1ccc(Oc2ccccc2)cc1 | · | · | 1% | · | ·
Cc1occc1-c1nnc(SCC(=O)c2c(N)n(Cc3ccccc3)c(=O)n(C)c2=O)n1C | 10µM* | -9% | -12% | -22% | 18
c1nc(N2CCCC2)c2[nH]cnc2n1 | -2% | ? | -14% | -19% | ·
COc1cccc(NC(=O)C(=O)NCC(c2cccnc2)N2CCN(c3ccccc3)CC2)c1 (stereo not given) | · | -2% | · | · | ·
c1ccc(-c2nc3ccccc3[nH]2)nc1 | 4.5µM* | -21% | 27% | 12% | ?
COc1ccc(-c2cc(C(=O)OCC(=O)c3ccc(C)c([N+](=O)[O-])c3)c3ccccc3n2)cc1 | ? | 8% | 6% | -21% | -37
COc1ccc(CC2CC(=O)N(c3ccc(C)cc3)C2=O)cc1 (stereo not given) | -1% | -8% | 9% | -4% | ·
Cc1cnn(-c2cc(N/N=C/c3ccccc3Cl)ncn2)c1 | 14µM* | 7% | 6% | 23% | -14
CC(=O)Nc1ccc(S(=O)(=O)Oc2ccc(C(=S)N3CCC(O)CC3)cc2)cc1 | ? | ? | -12% | 14% | -18
CCOC(=O)/C(=N/Nc1ccccc1OC)N1CCCc2ccccc21 | -1% | 4% | -16% | -14% | ·
Cc1ccc(S(=O)(=O)N2CCN(C(=O)C(C)Cn3cncn3)CC2)cc1 (stereo not given) | -9% | -1% | 8% | 0% | ·
Cc1ccc(-c2csc(N3CCC(NS(=O)(=O)c4ccc5c(c4)OCCO5)CC3)n2)cc1 | ? | -1% | -25% | 7% | -1 | Flu PR8 replic=7.7
CCOC(=O)C1=C(c2ccccc2)NC(SCC(=O)Nc2cccc(C)c2)=C(C#N)C1c1ccco1 (stereo not given) | ? | -8% | 9% | -25% | -1
C[C@@H]1CN([C@H](C)CO)C(=O)CCCn2cc(nn2)CO[C@H]1CN(C)C(=O)Nc1cccc(Oc2ccccn2)c1 | · | · | 14% | · | ·

Screens deposited in PubChem by National Center for Advancing Translational Sciences (NCATS).
